# Measured values: the supplement of paper PMC8728848
# This excerpt belongs to a sample that is enriched for the strongest signals.
# B1: YghJ (Escherichia coli), E3PJ90 (protein)
# chain: MNKKFKYKKSLLAAILSATLLAGCDGGGSGSSSDTPPVDSGTGSLPEVKPDPTPNPEPTPEPTPDPEPTPEPIPDPEPTPEPEPEPVPTKTGYLTLGGSQRVTGATCNGESSDGFTFKPGEDVTCVAGNTTIATFNTQSEAARSLRAVEKVSFSLEDAQELAGSDDKKSNAVSLVTSSNSCPANTEQVCLTFSSVIESKRFDSLYKQIDLAPEEFKKLVNEEVENNAATDKAPSTHTSPVVPVTTPGTKPDLNASFVSANAEQFYQYQPTEIILSEGRLVDSQGYGVAGVNYYTNSGRGVTGENGEFSFSWGEAISFGIDTFELGSVRGNKSTIALTELGDEVRGANIDQLIHRYSTTGQNNTRVVPDDVRKVFAEYPNVINEIINLSLSNGATLGEGEQVVNLPNEFIEQFNTGQAKEIDTAICAKTDGCNEARWFSLTTRNVNDGQIQGVINKLWGVDTNYKSVSKFHVFHDSTNFYGSTGNARGQAVVNISNAAFPILMARNDKNYWLAFGEKRAWDKNELAYITEAPSIVRPENVTRETASFNLPFISLGQVGDGKLMVIGNPHYNSILRCPNGYSWNGGVNKDGQCTLNSDPDDMKNFMENVLRYLSNDRWLPDAKSSMTVGTNLETVYFKKHGQVLGNSAPFAFHKDFTGITVKPMTSYGNLNPDEVPLLILNGFEYVTQWGSDPYSIPLRADTSKPKLTQQDVTDLIAYMNKGGSVLIMENVMSNLKEESASGFVRLLDAAGLSMALNKSVVNNDPQGYPDRVRQRRSTPIWVYERYPAVDGKPPYTIDDTTKEVIWKYQQENKPDDKPKLEVASWQEEVEGKQVTQFAFIDEADHKTPESLAAAKQRILDAFPGLEVCKDSDYHYEVNCLEYRPGTDVPVTGGMYVPQYTQLDLSADTAKAMLQAADLGTNIQRLYQHELYFRTNGRQGERLNSVDLERLYQNMSVWLWNETKYRYEEGKEDELGFKTFTEFLNCYTNNAYVGTQCSAELKKSLIDNKMIYGEESSKAGMMNPSYPLNYMEKPLTRLMLGRSWWDLNIKVDVEKYPGVVNTNGETVTQNINLYSAPTKWFAGNMQSTGLWAPAQQEVSIESKSTVPVTVTVALADDLTGREKHEVSLNRPPRVTKTYDLKANDKVTFKVPYGGLIYIKGDSKEVQSADFTFTGVVKAPFYKDGKWQHDLNSPAPLGELESASFVYTTPKKNLNASNYTGGLEQFANDLDTFASSMNDFYGRDSEDGKHRMFTYKNLPGHKHRFANDVQISIGDAHSGYPVMNSSFSPNSTTLPTTPLNDWLIWHEVGHNAAETPLTVPGATEVANNVLALYMQDRYLGKMNRVADDITVAPEYLEESNGQAWARGGAGDRLLMYAQLKEWAEKNFDIKKWYPDGTPLPEFYSEREGMKGWNLFQLMHRKARGDEVSNDKFGGKNYCAESNGNAADTLMLCASWVAQTDLSEFFKKWNPGANAYQLPGASEMSFEGGVSQSAYNTLASLDLPKPEQGPETINQVTEHKMSAE
# Legend:
# Assay in all cases: glycan array binding signal (z-score within array); higher = stronger binding
# Conditions in all cases: glycan notation: IUPAC condensed, linker removed
# [1] = target: Fuc(a1-2)Gal(b1-3)GalNAc(a1-3)[Fuc(a1-2)]Gal(b1-4)GlcNAc
# How it was run: (§1)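 Glycan array data were curated from 3228 arrays in the Consortium for Functional Glycomics database and kept only where the protein sequence was available. Glycan names were converted to IUPAC-condensed notation, and columns mapping to the same glycan were averaged. The binding signal is a within-array Z-score, averaged across arrays of the same protein sequence at different concentrations or buffers and across linkers. Negative Z-scores can be read as non-binding.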
# [2] = target: Fuc(a1-2)Gal(b1-3)GlcNAc(b1-3)Gal(b1-4)Glc
# How it was run: as §1
# [3] = target: Fuc(a1-2)Gal(b1-3)GlcNAc6S
# How it was run: as §1
# [4] = target: Fuc(a1-2)Gal(b1-4)GlcNAc(b1-2)Man(a1-3)[Fuc(a1-2)Gal(b1-4)GlcNAc(b1-2)Man(a1-6)]Man(b1-4)GlcNAc(b1-4)[Fuc(a1-6)]GlcNAc
# How it was run: as §1
# [5] = target: Fuc(a1-2)Gal6S(b1-3)GlcNAc6S
# How it was run: as §1
# [6] = target: Fuc(a1-2)[Gal(a1-3)]Gal(b1-4)GlcNAc(b1-2)Man
# How it was run: as §1
# [7] = target: Fuc(a1-2)[GalNAc(a1-3)]Gal(b1-3)GalNAc(a1-3)[Fuc(a1-2)]Gal(b1-4)GlcNAc
# How it was run: as §1
# [8] = target: Fuc(a1-2)[GalNAc(a1-3)]Gal(b1-3)GlcNAc(b1-2)Man(a1-3)[Fuc(a1-2)[GalNAc(a1-3)]Gal(b1-3)GlcNAc(b1-2)Man(a1-6)]Man(b1-4)GlcNAc(b1-4)GlcNAc
# How it was run: as §1
# [9] = target: Fuc(a1-2)[GalNAc(a1-3)]Gal(b1-4)GlcNAc(b1-6)GalNAc
# How it was run: as §1
# [10] = target: Fuc(a1-3)[Gal(b1-4)]GlcNAc(b1-3)Gal(b1-3)[Fuc(a1-4)]GlcNAc
# How it was run: as §1
# [11] = target: Fuc(a1-3)[GalNAc(b1-4)]GlcNAc6S
# How it was run: as §1
# [12] = target: Gal(a1-3)Gal(b1-3)GlcNAc(b1-6)GalNAc
# How it was run: as §1
# [13] = target: Gal(a1-3)Gal(b1-4)[Fuc(a1-3)]GlcNAc
# How it was run: as §1
# [14] = target: Gal(b1-3)GalNAc(b1-4)[Neu5Ac(a2-3)]Gal(b1-4)Glc
# How it was run: as §1
# [15] = target: Gal(b1-3)GlcNAc(b1-3)Gal(b1-4)GlcNAc(b1-6)[Gal(b1-3)GlcNAc(b1-3)]Gal(b1-4)Glc
# How it was run: as §1
# [16] = target: Gal(b1-3)GlcNAc(b1-3)Gal(b1-4)[Fuc(a1-3)]GlcNAc
# How it was run: as §1
# [17] = target: Gal(b1-4)GlcNAc(b1-2)Man(a1-3)[Gal(b1-4)GlcNAc(b1-2)Man(a1-6)]Man(b1-4)GlcNAc(b1-4)[Fuc(a1-6)]GlcNAc
# How it was run: as §1
# [18] = target: Gal(b1-4)GlcNAc(b1-2)[Gal(b1-4)GlcNAc(b1-6)]Man(a1-6)[Gal(b1-4)GlcNAc(b1-2)Man(a1-3)]Man(b1-4)GlcNAc(b1-4)GlcNAc
# How it was run: as §1
# [19] = target: Gal(b1-4)GlcNAc(b1-3)Gal(b1-4)Glc
# How it was run: as §1
# [20] = target: Gal(b1-4)GlcNAc(b1-3)Gal(b1-4)GlcNAc(b1-3)Gal(b1-4)GlcNAc(b1-2)Man(a1-3)[Gal(b1-4)GlcNAc(b1-3)Gal(b1-4)GlcNAc(b1-3)Gal(b1-4)GlcNAc(b1-2)Man(a1-6)]Man(b1-4)GlcNAc(b1-4)GlcNAc
# How it was run: as §1
# [21] = target: Gal(b1-4)GlcNAc(b1-3)Gal(b1-4)GlcNAc(b1-3)Gal(b1-4)GlcNAc(b1-3)Gal(b1-4)GlcNAc(b1-2)Man(a1-3)[Gal(b1-4)GlcNAc(b1-3)Gal(b1-4)GlcNAc(b1-3)Gal(b1-4)GlcNAc(b1-3)Gal(b1-4)GlcNAc(b1-2)Man(a1-6)]Man(b1-4)GlcNAc(b1-4)GlcNAc
# How it was run: as §1
# [22] = target: Gal(b1-4)GlcNAc(b1-3)Gal(b1-4)GlcNAc(b1-3)Gal(b1-4)GlcNAc(b1-3)Gal(b1-4)GlcNAc(b1-2)Man(a1-3)[Gal(b1-4)GlcNAc(b1-3)Gal(b1-4)GlcNAc(b1-3)Gal(b1-4)GlcNAc(b1-3)Gal(b1-4)GlcNAc(b1-2)Man(a1-6)]Man(b1-4)GlcNAc(b1-4)[Fuc(a1-6)]GlcNAc
# How it was run: as §1
# [23] = target: Gal(b1-4)GlcNAc(b1-3)Gal(b1-4)GlcNAc(b1-6)[Gal(b1-3)]GalNAc
# How it was run: as §1
# [24] = target: Gal(b1-4)GlcNAc(b1-6)GalNAc
# How it was run: as §1
binder,measurement,setting,value
B1,glycan array binding signal (z-score),[1],-1.47
same,glycan array binding signal (z-score),[2],-0.678
same,glycan array binding signal (z-score),[3],2.47
same,glycan array binding signal (z-score),[4],-0.129
same,glycan array binding signal (z-score),[5],3.49
same,glycan array binding signal (z-score),[6],-1.3
same,glycan array binding signal (z-score),[7],-0.92
same,glycan array binding signal (z-score),[8],0.546
same,glycan array binding signal (z-score),[9],0.95
same,glycan array binding signal (z-score),[10],2.74
same,glycan array binding signal (z-score),[11],0.125
same,glycan array binding signal (z-score),[12],0.282
same,glycan array binding signal (z-score),[13],-2.21
same,glycan array binding signal (z-score),[14],-0.276
same,glycan array binding signal (z-score),[15],1.23
same,glycan array binding signal (z-score),[16],2.4
same,glycan array binding signal (z-score),[17],2.37
same,glycan array binding signal (z-score),[18],0.576
same,glycan array binding signal (z-score),[19],0.172
same,glycan array binding signal (z-score),[20],0.559
same,glycan array binding signal (z-score),[21],-0.172
same,glycan array binding signal (z-score),[22],2.84
same,glycan array binding signal (z-score),[23],-0.193
same,glycan array binding signal (z-score),[24],-0.103
